Only a selection was taken, and hits are over-represented in it overall.
ST2 IL33 inh – inhibitors of human ST2 (IL1RL1) binding to IL-33, primary screen, biochemical, AlphaLISA. 2.3% of 78,000 active. inhibition, % for hits at 17 µM. AlphaLISA ST2-Fc/biotin-IL-33 interaction, 1 h. Interleukin-1 receptor-like 1 (Homo sapiens), Q01638. AID 1259354, 2018; in the data active = inhibition above about 30%
Target sequence (Q01638 whole entry, looked up): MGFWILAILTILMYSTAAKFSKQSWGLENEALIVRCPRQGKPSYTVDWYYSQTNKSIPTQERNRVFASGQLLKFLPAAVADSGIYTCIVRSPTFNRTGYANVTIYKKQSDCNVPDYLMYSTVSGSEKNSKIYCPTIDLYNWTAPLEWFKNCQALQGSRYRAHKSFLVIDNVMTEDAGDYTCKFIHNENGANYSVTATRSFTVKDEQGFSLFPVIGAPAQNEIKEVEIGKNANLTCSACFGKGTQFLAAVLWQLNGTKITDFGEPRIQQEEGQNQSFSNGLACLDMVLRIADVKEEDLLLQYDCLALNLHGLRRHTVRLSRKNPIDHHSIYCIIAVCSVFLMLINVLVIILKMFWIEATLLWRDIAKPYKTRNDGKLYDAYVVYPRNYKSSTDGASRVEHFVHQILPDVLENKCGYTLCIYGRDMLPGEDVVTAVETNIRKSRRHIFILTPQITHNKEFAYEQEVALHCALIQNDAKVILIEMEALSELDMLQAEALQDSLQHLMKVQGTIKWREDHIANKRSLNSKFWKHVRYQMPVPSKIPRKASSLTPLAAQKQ
Each line names hits and unclear results; the compound was inactive in the other large screens.

CS(=O)(=O)c1ccc(N2CCN(c3ccccc3)CC2)c([N+](=O)[O-])c1	none
CCS(=O)(=O)c1ncc(CN2C[C@@H]3CCCC2C3)n1CCCc1ccccc1	none
O=C(CN1C(=O)/C(=C\c2cccc(Cl)c2)Sc2ccccc21)NCCN1CCOCC1	ST2 IL33 inh 36%
CNC(=O)[C@H]1O[C@@H](n2cnc3c(N)ncnc32)[C@H](O)[C@@H]1O	none
O=C(N=c1scc(-c2ccc(Cl)cc2)n1Cc1ccco1)c1ccccc1	none
O=C1OC(c2cccc([N+](=O)[O-])c2)=N/C1=C\c1cccc(I)c1	none
CCN(CC)c1ccc(C=Nc2cc(Cl)ccc2O)c(O)c1	none
CCCCNC(=O)c1oc2ccc(S(=O)(=O)N3CCCC(C)C3)cc2c1C (stereo not given)	none
O=C(NC1CCCCC1)c1cc2c(=O)oc3ccccc3c2s1	none
CCC(C)c1ccc(OCCCCN2CCN(C)CC2)cc1 (stereo not given)	ST2 IL33 inh 39.0%
Cc1ccc(OCc2cc(=O)n3oc(C)cc3n2)c(NC(=O)COc2ccccc2F)c1	none
C=CC(C)(O)CC[C@H]1C(=C)CCC2[C@](C)(C(=O)O)CCC[C@@]21C (stereo not given in full)	none
CC(C)n1cc(CN2CCN(Cc3ccccc3F)C(CCO)C2)cn1 (stereo not given)	none
Cc1cccc(N2CCN(C(=O)c3cccn4c(=O)c5c(C)c(C)sc5nc34)CC2)c1C	none
O=C(c1ccccc1-c1nn[nH]n1)N1CCOC(C(F)(F)F)C1 (stereo not given)	none
CCCCCN=Cc1sc2ccc(OCC)cc2c1O	ST2 IL33 inh 33.0%
Cc1cc(-c2c(-c3ccccc3)ncn2CCOc2nonc2C)n[nH]1	none
CS(=O)(=O)N(CC(=O)NCc1ccncc1)c1ccccc1F	none
CSc1ccc(C(Nc2ccccn2)c2ccc3cccnc3c2O)cc1 (stereo not given)	ST2 IL33 inh 33%
COc1ccc(-c2cc(NCc3cccnc3)nc3[nH]ccc23)cn1	none
c1ccc(N=c2scc(-c3ccccc3)n2Cc2cccnc2)cc1	ST2 IL33 inh 41.0%
Cc1cc(Nc2ccccc2)nc(Nc2ccc(NC(=O)c3ccc(F)cc3)cc2)n1	none
Cc1ccoc1C(=O)N1C[C@H]2OC(=O)N(CCc3ccccn3)[C@H]2C1	none
COc1ccc(CNc2ccc3c(c2)ncn3C)cc1OC	none
CC(=O)C1=C(C)OC(N)=C(C#N)C1c1cccc(Br)c1 (stereo not given)	none
O=C(c1ccccc1F)N1CCN(c2ccc([N+](=O)[O-])c3cccnc23)CC1	ST2 IL33 inh 35%
COc1ccc(CC(=O)Nc2ccc(Nc3nc(C)cc(Nc4ccc(OC)cc4)n3)cc2)cc1	ST2 IL33 inh 33%
O=[N+]([O-])c1cc(CN2CCOCC2)ccc1O	none
CCOc1ccc2nc(N=Cc3nc(-c4ccc(Br)cc4)oc3O)sc2c1	none
COc1ccc(NC(=O)N[C@H]2C[C@H]3C(=O)N[C@H](Cc4ccccc4)C(=O)N3C2)cc1	none
CCc1nc(NC)nc(OC)n1	ST2 IL33 inh 68.0%
COc1ccc(C2Oc3c(Br)cc(Br)cc3C=C2[N+](=O)[O-])cc1OC (stereo not given)	ST2 IL33 inh 56.0%
Cc1cc(C)c(CN(C)C(C)C(=O)N(C)C)cc1C (stereo not given)	none
O=S(=O)(N=C(Nc1cccc(O)c1)c1ccccc1)c1ccc(Cl)cc1	none
O=S1(=O)N=C(N2CCN(CCO)CC2)c2ccccc21	none
COc1ccc2cc(NC(=O)/C=C/c3ccccc3)c(=O)oc2c1	none
O=C(NC1CCCCCC1)C1CCN(S(=O)(=O)N2CCCCC2)CC1	none
C(=C\c1ccccc1)/Sc1ccc2ccccc2n1	ST2 IL33 inh 34.0%
O=S(=O)(c1cccc2nsnc12)N1CCN(C23CC4CC(CC(C4)C2)C3)CC1	none
O=C1C2C3C=CC(C3)C2C(=O)N1c1ccc(Cl)c(C(F)(F)F)c1 (stereo not given)	none
O=c1oc(-c2ccccc2)nc2ccc(Cl)cc12	none
CC(=O)c1cccc(NC(=O)C(CC(C)C)N2C(=O)c3ccccc3C2=O)c1 (stereo not given)	none
Cc1ccc(C(C)C)c(OCC(=O)OCCN2C(=O)c3ccccc3C2=O)c1	none
CCOc1cc(C2C(C(=O)OC(C)CC)=C(C)NC3=C2C(=O)C(C(=O)OC)C(C)C3)ccc1O (stereo not given)	none
CCn1cc(C(=O)Nc2cccc(C)n2)c2cc(OC)c(OC)cc2c1=O	none
Cc1cc(C)nc(N=C(N)Nc2cccc(Cl)c2)n1	none
C[C@@H]1O[C@@H](O[C@@H]2[C@@H](O)[C@H](OCCc3ccc(O)c(O)c3)O[C@H](CO[C@@H]3OC[C@](O)(CO)[C@H]3O)[C@H]2OC(=O)/C=C/c2ccc(O)c(O)c2)[C@H](O)[C@H](O)[C@H]1O	none
COc1ncc(CN(C)C(C)c2cccnc2)cn1 (stereo not given)	none
CCOCCCNC(=O)c1cc2cc3cc(OC)ccc3nc2o1	none
CCOC(=O)C1CCCN(C2CCCN(c3nc(C)c4ccc(S(C)(=O)=O)cc4n3)CC2)C1 (stereo not given)	none
Clc1ccccc1CN1CCc2c([nH]c3ccccc23)C1	none
O=C(CCc1nc2ccccc2[nH]1)N1CCCC2(CCNCC2)CC1	none
O=C1C(Nc2ccc(O)cc2)=CC(=NS(=O)(=O)c2cccs2)c2ccccc21	ST2 IL33 inh 88%
CCCCNC(=O)C1c2cc(OC)c(OC)cc2C(=O)N(C)C1c1ccc(OC)cc1 (stereo not given)	none
CCn1cc2c(c1-c1ccc(OC)cc1)c(=O)n(C)c(=O)n2C	none
O=S(=O)(O)c1ccc(N2N=C(c3ccccc3)CC2c2ccccc2)cc1 (stereo not given)	none
O=[N+]([O-])c1cccc(/C=C/c2ccccn2)c1	ST2 IL33 inh 37.0%
Cc1c(C(=O)Nc2cccc(Cl)c2)sc2nc[nH]c(=O)c12	none
COc1ccc(N2CCN(c3cc(N4CCN(C)CC4)ccc3[N+](=O)[O-])CC2)cc1	ST2 IL33 inh 44%
Cc1ccccc1-n1nc2c(c1NC(=O)C(C)(C)C)CSC2	none
Cc1ccc2ccc(C(Nc3ccccn3)c3ccc(N(C)C)cc3)c(O)c2n1 (stereo not given)	ST2 IL33 inh 41%
CCc1nc(C)c(C(=O)N2CC[C@@H](c3sccc3C)[C@H](O)C2)o1	none
O=C(c1ccc(=O)[nH]n1)N1CCCC2(CCNCC2)CC1	none
Cn1c2c(c(=O)n(C)c1=O)C(c1ccccc1)C1=C(N2)c2ccccc2C1=O (stereo not given)	none
Cc1ccccc1-c1nc2cc(NC(=O)c3cc([N+](=O)[O-])cc([N+](=O)[O-])c3)ccc2o1	none
COc1cc(-c2nc(C=C3C(C)=Nc4ccccc43)c(O)o2)cc(OC)c1OC	ST2 IL33 inh 34.0%
CCSc1nnc(-c2cccnc2)n1Cc1ccccc1	none
CN1C[C@@H](NC(=O)c2ccc(C(C)(C)C)cc2)C[C@H]1c1nc(-c2ccc3c(c2)OCO3)no1	ST2 IL33 inh 64%
O=C(c1c[nH]c2ccc(S(=O)(=O)Nc3ccccc3F)cc2c1=O)N1CCOCC1	none
COc1ccc2c(=O)c(Oc3ccccc3)c(C(F)(F)F)oc2c1OC	none
Cc1cccc2oc(CNC(=O)C(c3cccc(F)c3)N(C)C)nc12 (stereo not given)	none
Cc1ccc(C)c(S(=O)(=O)Nc2ccccc2Cl)c1	none
Cc1ccccc1-c1nc2cc(NC(=O)CC(C)C)ccc2o1	none
Cc1c(Cc2ccccc2)c(NCCCO)n2c(nc3ccccc32)c1C#N	none
C=CC[C@@H]1CC=C[C@@H](C)N1C(=O)c1cccc(N2CCNC2=O)c1	none
O=[N+]([O-])c1ccccc1S(=O)(=O)Nc1ccc(S(=O)(=O)N2CCc3ccccc32)cc1	none
Cc1ccc(N=Cc2ccc(Br)c([N+](=O)[O-])c2)c(O)c1	none
COc1ccc2nc(NC(=O)c3ccc(Cl)s3)sc2c1	none
CCSc1nc(CC(=O)NCc2cc(CC)no2)cs1	none
CCOc1ccc(NC(=O)c2ccccc2Cl)cc1	none
CC(Cn1cnc2ccccc21)C(=O)O (stereo not given)	none
Cc1nc2cc(-c3ccccc3)nn2c(C)c1CCC(=O)NC(C)C	none
COc1ccc([C@H]2OC[C@H]3[C@@H]2CO[C@@H]3c2ccc(OC)c(OC)c2)cc1OC	none
O=C(NC1CCCc2ccccc21)C1CCN(S(=O)(=O)c2cccc3cccnc23)CC1 (stereo not given)	none
Cc1ccc(C2=N/C(=C\c3cccc([N+](=O)[O-])c3)C(=O)O2)cc1[N+](=O)[O-]	none
